Results published in the supplement of paper PMC6555819.

How the values were obtained:
Experiment in all cases: PBM binding z-score (relative to random genomic background probes); higher = stronger binding; sequences stand for … in GC…GCGATTGACAGCGTAGAATGAAGG
[1] = system: FXR:RXRa (NR concentration 270 nM, RXRa partner concentration 90 nM)
In short: (§1)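 Random background probes are the reference for binding z-scores. These scores derive from regression-normalized fluorescence on custom Agilent 4×180K protein-binding microarrays incubated 1 h with ligand-free nuclear receptor dimers. Binding was detected with antibodies against each partner (one per run).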

[2] = system: LXRa:RXRa (NR concentration 270 nM, RXRa partner concentration 90 nM)
In short: as §1

[3] = system: LXRa homodimer (NR concentration 270 nM)
In short: as §1

[4] = system: LXRb:RXRa (NR concentration 270 nM, RXRa partner concentration 90 nM)
In short: as §1

[5] = system: LXRb homodimer (NR concentration 270 nM)
In short: as §1

[6] = system: PPARa:RXRa (NR concentration 270 nM, RXRa partner concentration 90 nM)
In short: as §1

[7] = system: PPARg:RXRa (NR concentration 180 nM, RXRa partner concentration 90 nM)
In short: as §1

[8] = system: PPARg:RXRa 270nM:90nM, anti-RXR (NR concentration 270 nM, RXRa partner concentration 90 nM)
In short: as §1

[9] = system: PPARg:RXRa 30nM:10nM, anti-RXR (NR concentration 30 nM, RXRa partner concentration 10 nM)
In short: as §1

[10] = system: PPARg:RXRa 90nM:30nM, anti-RXR (NR concentration 90 nM, RXRa partner concentration 30 nM)
In short: as §1

[11] = system: PPARg:RXRa DBDmut IVT, anti-RXR (DBD mutation: RXRa K156A/R161A, NR concentration 270 nM, RXRa partner concentration 90 nM)
In short: as §1

[12] = system: PPARg:RXRa IVT, anti-PPARg (NR concentration 270 nM, RXRa partner concentration 90 nM)
In short: as §1

[13] = system: PPARg DBDmut IVT, anti-PPARg (DBD mutation: PPARg1 K132A/R137A, NR concentration 270 nM)
In short: as §1

[14] = system: PPARg homodimer (NR concentration 180 nM)
In short: as §1

[15] = system: PXR:RXRa (NR concentration 270 nM, RXRa partner concentration 90 nM)
In short: as §1

[16] = system: PXR homodimer (NR concentration 270 nM)
In short: as §1

[17] = system: RARa:RXR (NR concentration 270 nM, RXRa partner concentration 90 nM)
In short: as §1

[18] = system: RARa homodimer (NR concentration 270 nM)
In short: as §1

[19] = system: RARb:RXRa (NR concentration 270 nM, RXRa partner concentration 90 nM)
In short: as §1

| Sequence | PBM binding z-score [1] | PBM binding z-score [2] | PBM binding z-score [3] | PBM binding z-score [4] | PBM binding z-score [5] | PBM binding z-score [6] | PBM binding z-score [7] | PBM binding z-score [8] | PBM binding z-score [9] | PBM binding z-score [10] | PBM binding z-score [11] | PBM binding z-score [12] | PBM binding z-score [13] | PBM binding z-score [14] | PBM binding z-score [15] | PBM binding z-score [16] | PBM binding z-score [17] | PBM binding z-score [18] | PBM binding z-score [19] |
| --- | --- | --- | --- | --- | --- | --- | --- | --- | --- | --- | --- | --- | --- | --- | --- | --- | --- | --- | --- |
| CGCACTAGGTCAAAGGACAGTGAAAGGCGACGTA | 4.07 | 2.88 | 0.082 | 1.83 | -0.151 | 5.48 | 10.1 | 8.55 | 8.13 | 8.98 | 7.3 | 8.16 | 0.801 | 0.993 | 1.27 | 0.0363 | 2.25 | 0.165 | 3.84 |
| ATATGTAGGTTAGGGTCATTCACAAAGTAGGGAA | 4.56 | 4.43 | 1.56 | 4.7 | 1.64 | 5.7 | 7.65 | 6.7 | 3.97 | 6.22 | 6.56 | 6.82 | 1.75 | 2.3 | 4.57 | 2.17 | 4.83 | 2.07 | 3.49 |
| CGAATTAGGTCAAAGGACAGTGAAAGGCGACGTA | 4.51 | 3.08 | 0.314 | 2.23 | 0.106 | 6.11 | 9.47 | 8.69 | 8.66 | 9.34 | 8.15 | 7.88 | 2.44 | 2.21 | 1.46 | 0.358 | 2.87 | 0.296 | 4.18 |
| CGAACTAGGTCACCAGGACACTGAAGAGGTTGGA | 3.92 | 2.61 | 0.155 | 1.95 | -0.211 | 5.31 | 8.46 | 7.07 | 4.81 | 6.92 | 8.03 | 8.93 | 1.04 | 1.58 | 2.02 | 0.353 | 2.73 | 0.625 | 4.22 |
| CGAACCAGGTCAAAGGACAGTGAAAGGCGACGTA | 5.18 | 3.73 | 0.284 | 2.63 | -0.254 | 5.27 | 7.61 | 7.03 | 4.9 | 6.76 | 4.57 | 5.82 | 0.805 | 1.1 | 2.07 | 0.537 | 2.82 | 0.116 | 3.86 |
| CGAACTAGGTTACCAGGACAGTGAAGAGGTTGGA | -0.174 | -0.0635 | -0.296 | -0.238 | -0.499 | 2.53 | 3.94 | 3.65 | 0.924 | 2.52 | 6.94 | 6.73 | 2.08 | 0.829 | -0.124 | -0.211 | 0.296 | -0.114 | 1.13 |
| CGAACTAGGTCAAAGGACGGTGAAAGGCGACGTA | 4.04 | 2.51 | -0.304 | 1.41 | -0.584 | 5.34 | 9.5 | 8 | 7.43 | 8.82 | 7.71 | 8.31 | 2.26 | 1.81 | 0.75 | -0.279 | 2.05 | 0.114 | 3.76 |
| ATATGTAGGTTAGGGTAATTCAGAAAGTAGGGAA | 1.61 | 1.22 | 0.994 | 1.87 | 1.03 | 3.31 | 4.75 | 3.91 | 2.13 | 3.13 | 6.57 | 6.48 | 2.48 | 2.03 | 0.958 | 1.34 | 1.34 | 1.87 | 1.33 |
